Tb PGK inh – qHTS Assay to Find Inhibitors of Phosphoglycerate Kinase; Phosphoglycerate kinase, glycosomal (Trypanosoma brucei brucei), P07378; PGK/GAPDH coupled, Kinase-Glo luminescence, 60 min; AID 602233, 2012; actives 0.043% (n = 380,000); Potency, µM (titrated, usually from 57.5 µM), without a hit: at the top dose activity change, negative = inhibition, usual class: inhibitors; note: potency is the fitted concentration of half-maximal effect; % is set by controls: 0 for no effect and ±100 for the full control effect; nearly all actives have a fitted effect of over 60% in size
Target sequence (P07378 whole entry, looked up): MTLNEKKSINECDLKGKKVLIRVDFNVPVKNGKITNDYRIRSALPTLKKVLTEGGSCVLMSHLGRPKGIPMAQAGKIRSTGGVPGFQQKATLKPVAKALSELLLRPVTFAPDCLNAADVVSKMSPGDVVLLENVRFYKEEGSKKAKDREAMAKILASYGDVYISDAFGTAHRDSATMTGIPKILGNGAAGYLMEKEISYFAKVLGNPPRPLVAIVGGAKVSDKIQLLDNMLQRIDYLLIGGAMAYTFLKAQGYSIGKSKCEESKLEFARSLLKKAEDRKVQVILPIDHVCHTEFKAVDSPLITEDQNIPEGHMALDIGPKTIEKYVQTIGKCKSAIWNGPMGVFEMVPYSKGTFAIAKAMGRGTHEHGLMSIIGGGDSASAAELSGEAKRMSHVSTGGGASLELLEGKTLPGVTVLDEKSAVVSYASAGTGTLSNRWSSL
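Recombinant glycosomal PGK reaction used 1,3-bisphosphoglycerate generated in-well by GAPDH (100nM final) in 100mM TEA pH 7.6, 5mM MgCl2, 0.01% Tween-20. After 60 minutes at room temperature, ATP was read by Kinase-Glo Plus luminescence end-point.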
Vif-A3G inh – qHTS for Inhibitors of Vif-A3G Interactions: qHTS; HeLa A3G-eYFP + Vif (tagged APOBEC3G with the HIV-1 protein that degrades it), YFP fluorescence, overnight; Potency, µM (doses to about 46.1 µM), for the others: at the top dose activity, negative = active, most hits filed as inhibitors; actives 0.076% (n = 410,000); DNA dC->dU-editing enzyme APOBEC-3G (Homo sapiens), Q9HC16; note: potency is the fitted concentration of half-maximal effect; % is set by controls: 0 for no effect and ±100 for the full control effect; nearly all actives have a fitted effect of over 60% in size
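Read-out is eYFP fluorescence (Ex 488/Em 500-530) from Vif-expressing HeLa A3G-eYFP cells; more signal means A3G escaped Vif-mediated degradation. Cells plated overnight, compound pinned in, incubated overnight at 37 deg C.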
Pin1 inh – qHTS Assay to Find Inhibitors of Pin1. Potency, µM (series often up to 115 µM), for the others: at the highest dose activity, negative = inhibition, most hits filed as inhibitors. AID 504891, 2011. actives 0.009% (n = 390,000). Peptidyl-prolyl cis-trans isomerase NIMA-interacting 1 (Homo sapiens), Q13526. Pin1 FP peptide displacement, HiFluor488, 10 min; active = well fitted inhibition curve with a large enough effect in the polarisation, with a control signal flat, not every such curve was filed as active; inconclusive = small, poorly fitted or top-dose-only effect, or effect the other way, or a change in a side signal; inactive = no such curve, though single readings can be large or run the other way; the % refers to the polarisation; note: potency is the fitted concentration of half-maximal effect; % is set by controls: 0 for no effect and ±100 for the full control effect
Target sequence (Q13526 whole entry, looked up): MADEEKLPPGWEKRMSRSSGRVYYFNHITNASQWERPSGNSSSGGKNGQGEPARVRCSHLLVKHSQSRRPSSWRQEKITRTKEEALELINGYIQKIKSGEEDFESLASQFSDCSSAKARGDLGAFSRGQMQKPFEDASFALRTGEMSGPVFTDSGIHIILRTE
LDHA block – qHTS assay for inhibitors of human lactate dehydrogenase | actives 0.15% (n = 480,000) | purified LDHA, NADH/diaphorase-resazurin fluorescence; hits give low values | L-lactate dehydrogenase A chain (Homo sapiens), P00338 | activity change, % (values are at about 110 or 230 µM); in the data active = activity change below about -30%; inconclusive = mostly about -25% to -30%;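 note: plate controls were DMSO wells for no effect and wells without enzyme for full effect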
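Remaining NADH was detected by diaphorase (0.133 mg/mL) converting 37 µM resazurin to fluorescent resorufin, read at 0 and 20 minutes. The preceding 5-minute room-temperature reaction used 2 nM LDHA, 0.2 mM sodium pyruvate and 0.06 mM NADH at pH 7.4.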
Vif-APOBEC3F blk – qHTS for Inhibitors of Vif-A3F Interactions: qHTS. Potency, µM (top dose mostly 46.1 µM), without a hit: at the highest dose activity, negative = active. AID 602313, 2012. HeLa A3F-eYFP + Vif (tagged APOBEC3F with the HIV-1 protein that degrades it), YFP fluorescence increase. actives 0.2% (n = 390,000); note: potency is the fitted concentration of half-maximal effect; % of control where 0% means no effect; nearly all actives have a fitted effect of over 65% in size
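HeLa cells stably expressing Vif plus C-terminally eYFP-tagged A3F were seeded, incubated overnight at 37 deg C, dosed with compound, incubated overnight again at 37 deg C. Yellow fluorescence (Ex 488/Em 500-530) reported blocked Vif-mediated A3F-eYFP degradation.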
mIDH1 inhibitor – qHTS for Inhibitors of mutant isocitrate dehydrogenase 1 (IDH1): qHTS. Potency, µM (series often up to 76.6 µM), for inactives: at the highest dose activity change, negative = inhibition, hits mostly inhibitors. IDH1-R132H enzyme, NADPH consumption, diaphorase/resazurin fluorescence. AID 602179, 2012. actives 0.093% (n = 390,000); note: potency is the fitted concentration of half-maximal effect; % is set by controls: 0 for no effect and ±100 for the full control effect; nearly all actives have a fitted effect of over 65% in size
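IDH1-R132H (0.5 ug/mL) preincubated 30 min with compound, then NADPH (0.016 mM) and alpha-KG (2 mM) added; 80 min at RT, pH 7.5. Remaining NADPH coupled via diaphorase/resazurin to fluorescence (540/590 nm); concentration-response curves normalized to no-enzyme control.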
Resorufin autofl – qHTS for Inhibitors of mutant isocitrate dehydrogenase 1 (IDH1): Cherrypicks Autofluorescence Interference. inhibition of signal, % at 51.2 µM. 750 tested, under 10 active. shares compounds with mIDH1 inhibitor. AID 623980, 2012. Resorufin detection reagent fluorescence interference, cell-free;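 note: 0% = wells with normal resorufin and full inhibition = wells lacking resorufin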
WT IDH1 inh – qHTS for Inhibitors of mutant isocitrate dehydrogenase 1 (IDH1): Cherrypicks in WT IDH1; shares compounds with mIDH1 inhibitor; WT IDH1 enzyme, NADPH diaphorase/resazurin fluorescence; Potency, µM (titrated, usually from 115 µM), for the others: top-dose activity change, negative = inhibition, actives largely listed as inhibitors; actives 9% (n = 750); AID 623995, 2012;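 note: potency is the fitted concentration of half-maximal effect; 0% = full WT IDH1 enzyme control and full inhibition = no enzyme wells; nearly all actives have a fitted effect of over 55% in size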
IDH1 R132H conf – qHTS for Inhibitors of mutant isocitrate dehydrogenase 1 (IDH1): Confirmation of Cherrypicks; Potency, µM (series often up to 76.6 µM), without a hit: at the top dose activity change, negative = inhibition, actives largely listed as inhibitors; IDH1 R132H enzyme, NADPH diaphorase/resazurin fluorescence; AID 624002, 2012; actives 83% (n = 750); shares compounds with mIDH1 inhibitor; note: potency is the fitted concentration of half-maximal effect; nearly all actives have a fitted effect of over 50% in size
* hit, by the source's call; i = inactive; ? = inconclusive; . = not tested or not shown. Only some compounds are listed: those with a hit (about 0.49% of all), similar ones and a draw of the others. Unless noted, calls come from the whole dose curve; as a rule, active = well fitted curve in the direction sought with a large enough effect; inconclusive = small, poorly fitted or top-dose-only effect, or another doubt; inactive = no such curve, though single readings can be large; an effect the other way counts as inactive or inconclusive.

SMILES	Tb PGK inh	Vif-A3G inh	Pin1 inh	LDHA block	Vif-APOBEC3F blk	mIDH1 inhibitor	others
CCOC(=O)c1ccc(N2C(=O)c3n[nH]c(-c4ccco4)c3C2c2cccc(O)c2)cc1 (configuration not stated)	-3%	-6%	35%	5	2%	?	Resorufin autofl=0;WT IDH1 inh=-11%;IDH1 R132H conf=35µM*
CCCCCCCn1c(SC(CC)C(=O)OCC)nc2c1c(=O)[nH]c(=O)n2C (configuration not stated)	.	.	.	10	.	.
Cc1cc2nc3c(=O)n(CCc4ccccc4)c(=O)[nH]c3nc2cc1N	-10%	?	.	11	6.3µM*	5%
CC(C)(C)n1nnnc1C(c1cccs1)N(Cc1cccnc1)Cc1ccccc1Cl (configuration not stated)	-11%	-8%	1%	-2	.	?	Resorufin autofl=3;WT IDH1 inh=1%;IDH1 R132H conf=20µM*
CCn1cc(C(=O)NCc2ccco2)c(=O)c2cc(S(=O)(=O)N3CC(C)CC(C)C3)ccc21 (configuration not stated)	3%	1%	0%	1	5%	5.2µM*	Resorufin autofl=0;WT IDH1 inh=6%;IDH1 R132H conf=2.5µM*
CC1CN(C2CCN(S(=O)(=O)c3ccccc3)CC2)CC(C)O1 (configuration not stated)	-8%	0%	0%	-32*	-13%	8%
COc1ccc(NS(=O)(=O)c2ccc(OC)c(OC)c2)cc1OC	-7%	7%	8%	-7	-5%	0%
COC(=O)c1ccc(C2c3c(-c4ccccc4O)n[nH]c3C(=O)N2Cc2cccnc2)cc1 (configuration not stated)	-14%	-5%	8%	10	3%	?	Resorufin autofl=5;WT IDH1 inh=0%;IDH1 R132H conf=40µM*
O=C(c1cccs1)N1CCN(Cc2ccccc2)CC1	8%	-6%	8%	-9	1%	4%
CCOC(=O)c1ccc(N2C(=O)c3n[nH]c(-c4cccs4)c3C2c2ccc(O)c(OC)c2)cc1 (configuration not stated)	0%	-10%	17%	2	6%	?	Resorufin autofl=4;WT IDH1 inh=0%;IDH1 R132H conf=14µM*
CCCS(=O)(=O)N1CCN(Cc2ccccc2C(F)(F)F)CC1	i	-2%	0%	-23	-1%	1%
CC(C)c1nc(N2CCOCC2)c(C#N)c2c1CCCC2	-4%	0%	-5%	-3	.	?	Resorufin autofl=1;WT IDH1 inh=5%;IDH1 R132H conf=35µM*
CCCCN(C)CC(O)Cn1cc(/C=C/C(=O)c2cccs2)c2ccccc21 (configuration not stated)	2%	?	?	2	28µM*	1%
CCN(CC)S(=O)(=O)c1cc(NC(=O)CNc2cccc(S(=O)(=O)N3CCOCC3)c2)ccc1C	-11%	-5%	17%	1	-2%	?	Resorufin autofl=1;WT IDH1 inh=-2%;IDH1 R132H conf=28µM*
CC(=O)N(C(C)=O)N1C(=O)/C(=C/c2ccc(Cl)cc2)SC1=S	-1%	-18%	-5%	?	10%	?	Resorufin autofl=7;WT IDH1 inh=-19%;IDH1 R132H conf=50µM*
CCOc1ccc(NC(=O)c2ccc(Cl)cc2Cl)c2cccnc12	.	.	.	11	.	.
Cc1cc(Cl)cc2c(N=Nc3ccccc3C(=O)O)c(O)[nH]c12	-11%	-1%	-3%	1	1%	6%
O=C1CSc2ccc(S(=O)(=O)NCc3ccccc3Cl)cc2N1	-4%	0%	-1%	-8	7%	11%
CC(C)c1ccc(C2c3c(-c4ccccc4O)n[nH]c3C(=O)N2Cc2ccncc2)cc1 (configuration not stated)	-10%	-14%	-1%	-7	-19%	16µM*	Resorufin autofl=-14;WT IDH1 inh=-4%;IDH1 R132H conf=22µM*
Cn1c(SCC(=O)Nc2cccc(C(=O)O)c2)nnc1-c1cc2cc(Br)ccc2o1	?	-5%	12%	-34*	-13%	-1%
Cn1c(=O)c(NC2CCCCC2)c2c3c(cccc31)C(=O)c1ccccc1-2	-1%	?	?	-1	-57%	?	Resorufin autofl=0;WT IDH1 inh=12%;IDH1 R132H conf=22µM*
CCc1cccc(C)c1Nc1c(-c2ccc(SC)cc2)nc2sccn12	-5%	6%	6%	4	-4%	?
CC(C)c1nc(N2CCN(C(=O)C(=O)N3CCOCC3)CC2)c(C#N)c2c1CCCC2	.	.	.	-4	.	.
COc1ccc(C(=O)C[n+]2cc(Br)cc3ccccc32)cc1	.	?	.	1	.	.
COc1ccc(N(CC(=O)NC2CC3CCC2C3)S(=O)(=O)c2ccc(C)cc2)cc1 (configuration not stated)	-2%	-4%	-6%	-7	-10%	7%
SMILES	Tb PGK inh	Vif-A3G inh	Pin1 inh	LDHA block	Vif-APOBEC3F blk	mIDH1 inhibitor	others
CCOc1ccc(C(=O)N/N=C/c2ccc(-c3ccc(S(=O)(=O)Nc4ncccn4)cc3)o2)cc1	-17%	-1%	.	-8	-12%	-1%
COc1cc(C2c3c(-c4ccc(C)cc4)n[nH]c3C(=O)N2c2ccc(F)cc2)ccc1O (configuration not stated)	2%	-14%	3%	-9	-4%	?	Resorufin autofl=-2;WT IDH1 inh=-6%;IDH1 R132H conf=25µM*
NNc1nnnc2c1sc1nc(N3CCOCC3)c3c(c12)CCCC3	-7%	0%	?	-2	9%	52µM*	Resorufin autofl=-2;WT IDH1 inh=-15%;IDH1 R132H conf=?
CCn1c2ccccc2c2cc(/C=N/n3c(-c4cc(C)[nH]n4)n[nH]c3=S)ccc21	-1%	-8%	6%	-12	-3%	?	Resorufin autofl=-8;WT IDH1 inh=-2%;IDH1 R132H conf=14µM*
c1ccc(N(c2ccccc2)c2nc(-n3ccnc3)nc(-n3ccnc3)n2)cc1	i	-6%	-6%	-5	-13%	?	Resorufin autofl=2;WT IDH1 inh=-3%;IDH1 R132H conf=25µM*
CC(C)(C)[C@@H]1C=C(C(=O)Nc2ccccc2)O[C@H](OCc2ccc(CO)cc2)C1	-2%	7%	-3%	-4	-1%	45µM*	Resorufin autofl=-7;WT IDH1 inh=-5%;IDH1 R132H conf=25µM*
CCOC(=O)c1c(-c2ccc(C)o2)csc1NC(=O)CN(C)CC(=O)Nc1ccc(C)cc1	-1%	-16%	-3%	2	6%	?	Resorufin autofl=-1;WT IDH1 inh=-9%;IDH1 R132H conf=14µM*
O=C(O)Cn1cc(C(C(=O)O)N2CCN(Cc3ccccc3)CC2)c2ccccc21 (configuration not stated)	.	.	.	-9	.	.
COc1ccccc1CNC(=O)Cc1c(C)c2ccc(OC)c(OC)c2oc1=O	.	.	.	5	.	.

From PubChem
